Source: PubChem
A selection: hits, their analogues and other compounds. The true share with any hit is near 3.1%.
TR SRC2 fluor cs: Texas Red fluorescence interference in TRb-SRC2 counter-screen; TRb/SRC2 Texas Red total fluorescence interference; Potency, µM (highest dose often 106 µM); hit rate 0.29% among 280,000; AID 1479; active = well fitted curve in either direction with a large enough effect; inconclusive = small, poorly fitted or top-dose-only effect
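Flags fluorescent or light-absorbing compounds by total fluorescence, S + 2P, at 555 nm excitation and 632 nm emission. Mixture: 20 nM Texas Red SRC2 peptide, 0.6 uM human TRb LBD, 1 uM T3, 5% DMSO; compound exposure 5 h at ambient temperature.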
TRb SRC2 PPI: disrupts binding of human TR beta to SRC2. P10828. TRbeta-SRC2 peptide binding, fluorescence polarization; receptor liganded with 1 µM T3. Potency, µM (top dose mostly 106 µM), hits mostly inhibitors. hit rate 0.065% among 280,000. AID 1469; also: nearly all actives have a fitted effect of over 50% in size
Target sequence (P10828 whole entry, looked up): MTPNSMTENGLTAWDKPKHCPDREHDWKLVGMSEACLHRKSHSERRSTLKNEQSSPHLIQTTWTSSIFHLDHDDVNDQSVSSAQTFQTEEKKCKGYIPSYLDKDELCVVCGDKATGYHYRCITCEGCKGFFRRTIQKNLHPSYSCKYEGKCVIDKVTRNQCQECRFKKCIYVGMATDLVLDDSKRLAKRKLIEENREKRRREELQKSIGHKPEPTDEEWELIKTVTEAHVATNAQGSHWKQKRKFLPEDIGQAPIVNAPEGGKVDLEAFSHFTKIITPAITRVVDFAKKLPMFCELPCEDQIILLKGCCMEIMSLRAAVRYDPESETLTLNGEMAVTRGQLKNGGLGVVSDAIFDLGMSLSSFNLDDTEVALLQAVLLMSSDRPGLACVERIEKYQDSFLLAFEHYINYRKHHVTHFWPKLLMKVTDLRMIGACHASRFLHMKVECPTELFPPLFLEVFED
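Fluorescence polarization of 20 nM Texas Red SRC2 peptide (20-aa NR interaction domain) bound to 0.6 uM human TRb ligand-binding domain, with 1 uM T3, after 5 hr at ambient temperature; inhibition seen as decreased polarization.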
Tau fibril FP: inhibitors of human tau fibril formation. P10636. hit rate 0.39% among 280,000. Potency, µM (top dose mostly 57.7 µM), most hits filed as inhibitors. K18 P301L tau heparin fibrillization, Alexa594 FP, 6 h; also: nearly all actives have a fitted effect of over 55% in size
Target sequence (P10636 561-689 P618L limits assumed): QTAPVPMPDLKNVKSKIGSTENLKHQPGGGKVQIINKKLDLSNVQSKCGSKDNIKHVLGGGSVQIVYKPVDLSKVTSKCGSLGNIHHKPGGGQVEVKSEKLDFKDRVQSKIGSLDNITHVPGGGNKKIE
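Compound effects on tau fibrillization are measured by Alexa 594 fluorescence polarization (ex 555, em 632 nm). K18 P301L tau is used at 15 uM with 0.24 uM labeled tracer, and 20 uM heparin induces aggregation over 6 hr at 37 C.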
Tau fluor counter: counter-screen for tau fibril formation inhibitors; tau K18 P301L Alexa594 fluorescence, heparin fibrillization; Potency, µM (top dose mostly 57.7 µM); hit rate 0.93% among 280,000; AID 1463; also: nearly all actives have a fitted effect of over 55% in size
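Human tau K18 P301L (15 uM unlabeled, 0.24 uM Alexa 594-labeled) in 100 mM sodium acetate pH 7 with 20 uM heparin, 6 hr at 37 C. ThT 30 uM added, 1 hr ambient; Alexa 594 FP and total fluorescence read at 555/632 nm.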
Tau fibril ThT: blocks human tau fibril formation measured by thioflavin T | hit rate 2.1% among 270,000 | P10636 | Potency, µM (doses to about 57.4 µM), hits mostly inhibitors | recombinant tau K18 P301L (four-repeat tau fragment), heparin-induced fibrillization, ThT fluorescence; also: nearly all actives have a fitted effect of over 55% in size
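Aggregation was driven by heparin (20 uM final) acting on recombinant tau […] bearing P301L in 100 mM sodium acetate pH 7; fibrils were detected with Thioflavin T.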
GoLoco inh red: blocks human Gai1 binding to RGS12 GoLoco peptide, red readout | Gai1:RGS12 GoLoco peptide FP, rhodamine, 10 min | P63096 | hit rate 0.44% among 230,000 | Potency, µM (doses to about 61.6 µM), actives largely listed as inhibitors | AID 880; active = well fitted inhibition curve with a large enough effect, not every such curve was filed as active; inactive = no such curve, though single readings can be large or run the other way; also: nearly all actives have a fitted effect of over 30% in size
Hits are given with their value; ! = a repeat was not active; [ ] = dose if it differs, or a comment. Unless noted, calls follow the shape of the dose curve; as a rule, active = well fitted curve in the direction sought with a large enough effect; inconclusive = small, poorly fitted or top-dose-only effect, or another doubt; inactive = no such curve, though single readings can be large; an effect the other way counts as inactive or inconclusive.

For Nc1cccc(N=Cc2c(O)n(Cc3ccc(F)cc3)c(=O)[nH]c2=O)c1 the results were TR SRC2 fluor cs inactive, TRb SRC2 PPI inactive, Tau fibril FP inactive, Tau fluor counter inactive, Tau fibril ThT inactive and GoLoco inh red inactive.
`COc1ccc(CCN)cc1O` gave TR SRC2 fluor cs inactive, TRb SRC2 PPI inactive, Tau fibril FP inactive, Tau fluor counter inactive, Tau fibril ThT inactive and GoLoco inh red inactive.
Screening Clc1ccc([C@]2(Cn3cncn3)C[C@H](Br)CO2)c(Cl)c1 returned TR SRC2 fluor cs inactive and TRb SRC2 PPI inactive.
`CN(C)c1ccc(/C=C/C=C/c2sc3ccccc3[n+]2C)cc1` gave TR SRC2 fluor cs inactive, TRb SRC2 PPI inactive, Tau fibril FP inconclusive, Tau fluor counter inconclusive, Tau fibril ThT 6.31µM and GoLoco inh red inactive.
CCN1C(=O)c2ccccc2Sc2ccc(NC(=O)Nc3ccc(Br)c(C)c3)cc21 was read as TR SRC2 fluor cs inactive, TRb SRC2 PPI inactive, Tau fibril FP 15.8µM, Tau fluor counter inconclusive and Tau fibril ThT inactive.
For O=C(O)CN1CCN(CC(=O)O)CC(=O)[O][Hg][O]C(=O)C1 the results were GoLoco inh red 0.447µM.
`Nc1ccc(Cl)c(Cl)c1` gave TR SRC2 fluor cs inactive, TRb SRC2 PPI inactive and GoLoco inh red inactive.
For c1cncc([C@@H]2CCCCN2)c1 the results were TR SRC2 fluor cs inactive, TRb SRC2 PPI inactive, Tau fibril FP inactive, Tau fluor counter inactive, Tau fibril ThT inactive and GoLoco inh red inactive.
For Cl.Cl.Cl.Cl.Cl.Cl.N.N.N.N.NNNNN.NNNNN.O.O.[Ru].[Ru].[Ru] the results were TR SRC2 fluor cs inactive, TRb SRC2 PPI inactive, Tau fibril FP inconclusive, Tau fluor counter inconclusive, Tau fibril ThT 22.4µM and GoLoco inh red inactive.
Screening Nc1cc2nc3ccccc3nc2cc1N returned TR SRC2 fluor cs inactive, TRb SRC2 PPI inactive, Tau fibril FP inconclusive, Tau fluor counter inconclusive, Tau fibril ThT 10µM and GoLoco inh red inactive.
For COc1ccc(N=C2SCCCN2C)cc1 the results were TR SRC2 fluor cs inactive, TRb SRC2 PPI inactive, Tau fibril FP inactive, Tau fluor counter inactive, Tau fibril ThT inactive and GoLoco inh red 7.94µM.
For CCOC(=O)C1CCN(/C=C2/C(=O)NC(=S)N(c3ccccc3F)C2=O)CC1 the results were TR SRC2 fluor cs inactive, TRb SRC2 PPI inactive, Tau fibril FP inactive, Tau fluor counter inactive, Tau fibril ThT inactive and GoLoco inh red inactive.
CC(C)(O)C1O[C@H]2CC[C@@]3(C)[C@@](O)(CC[C@H]4Cc5c([nH]c6ccccc56)[C@@]43C)C2=CC1=O (stereo partly drawn) was read as TR SRC2 fluor cs inactive, TRb SRC2 PPI inactive, Tau fibril FP inconclusive, Tau fluor counter 15.8µM[quencher], Tau fibril ThT inconclusive and GoLoco inh red inactive.
`CCOC(=O)c1cc(C)n(CCc2cnc[nH]2)c1C` gave TR SRC2 fluor cs inactive, TRb SRC2 PPI inactive, Tau fibril FP inactive, Tau fluor counter inactive, Tau fibril ThT inactive and GoLoco inh red inactive.
Screening COc1c(O)c2c(=O)cc(OC)c3c4c(OC)cc(=O)c5c(O)c(OC)c(C[C@@H](C)OC(=O)c6ccccc6)c(c(c1C[C@@H](C)OC(=O)Oc1ccc(O)cc1)c23)c54 returned TR SRC2 fluor cs inconclusive, TRb SRC2 PPI inactive, Tau fibril FP inactive, Tau fluor counter inconclusive, Tau fibril ThT inactive and GoLoco inh red 15.8µM.
Cc1cc(Br)ccc1N1C(=O)CC(=O)NC1=O was read as TR SRC2 fluor cs inactive, TRb SRC2 PPI inactive, Tau fibril FP inconclusive, Tau fluor counter inactive, Tau fibril ThT 12.6µM and GoLoco inh red inactive.
For CN(C)c1ccc(/C=C/c2cc[n+](C)c3ccccc23)cc1 the results were TR SRC2 fluor cs inactive, TRb SRC2 PPI inactive, Tau fibril FP inactive, Tau fluor counter inactive, Tau fibril ThT inactive and GoLoco inh red inactive.
NCCc1c[nH]c2ccc(OCc3ccccc3)cc12 was read as TR SRC2 fluor cs inactive, TRb SRC2 PPI inactive, Tau fibril FP inactive, Tau fluor counter 12.6µM[quencher], Tau fibril ThT inactive and GoLoco inh red inactive.
CN1CCC2(CC1)C(C#N)=C(N)NC(S)=C2C#N was read as TR SRC2 fluor cs inactive, TRb SRC2 PPI inactive, Tau fibril FP inconclusive, Tau fluor counter inconclusive, Tau fibril ThT 22.4µM and GoLoco inh red inactive.
For O=[N+]([O-])c1ccc(-c2ccc(C=Nc3cccc4ccccc34)o2)cc1 the results were TR SRC2 fluor cs inactive, TRb SRC2 PPI inactive, Tau fibril FP inactive, Tau fluor counter inactive, Tau fibril ThT 15.8µM and GoLoco inh red inactive.
For CC(C)C1C(=O)N2CCCC2[C@]2(O)O[C@@](NC(=O)[C@@H]3C=C4c5cccc6[nH]cc(c56)C[C@H]4N(C)C3)(C(C)C)C(=O)N12 (stereo partly drawn) the results were TR SRC2 fluor cs inactive, TRb SRC2 PPI inactive, Tau fibril FP inconclusive, Tau fluor counter inconclusive, Tau fibril ThT 20µM and GoLoco inh red inactive.
CCOC(=O)C1CCN(/C=C2/C(=O)NC(=O)N(c3ccc(OCC)cc3)C2=O)CC1 was read as TR SRC2 fluor cs inactive, TRb SRC2 PPI inactive, Tau fibril FP inconclusive, Tau fluor counter inactive, Tau fibril ThT 14.1µM and GoLoco inh red inactive.
Screening Nc1nonc1C(=O)N/N=C/c1ccc([N+](=O)[O-])o1 returned TR SRC2 fluor cs inactive, TRb SRC2 PPI inactive, Tau fibril FP inactive, Tau fluor counter inactive, Tau fibril ThT inactive and GoLoco inh red inactive.
`Nc1cc(Cl)c2nonc2c1[N+](=O)[O-]` gave TR SRC2 fluor cs inactive, TRb SRC2 PPI inactive, Tau fibril FP inactive, Tau fluor counter inconclusive, Tau fibril ThT 11.2µM and GoLoco inh red inactive.
For CC(C)N(C(=O)COc1nnc(C(F)(F)F)s1)c1ccc(F)cc1 the results were TR SRC2 fluor cs inactive and TRb SRC2 PPI inactive.
Screening CC(C)[C@H]1C(=O)N2CCC[C@H]2[C@]2(O)O[C@](NC(=O)[C@@H]3C=C4c5cccc6[nH]cc(c56)C[C@H]4N(C)C3)(C(C)C)C(=O)N12 returned TR SRC2 fluor cs inactive, TRb SRC2 PPI inactive, Tau fibril FP inconclusive, Tau fluor counter inconclusive, Tau fibril ThT inconclusive and GoLoco inh red 11.2µM.
`CCN1C(=O)c2ccccc2Sc2ccc(NC(=O)Cc3ccc(OC)c(OC)c3)cc21` gave TR SRC2 fluor cs inactive, TRb SRC2 PPI inactive, Tau fibril FP inactive, Tau fluor counter inconclusive and Tau fibril ThT inactive.
`CC(=O)NC1N=C(C)N(c2ccccc2)C1=O` (stereo not drawn) gave TR SRC2 fluor cs inactive, TRb SRC2 PPI 31.6µM, Tau fibril FP inconclusive, Tau fluor counter inconclusive, Tau fibril ThT inconclusive and GoLoco inh red inactive.
`NCCc1cc(O)c(O)cc1O` gave TR SRC2 fluor cs inactive, TRb SRC2 PPI 39.8µM!, Tau fibril FP 25.1µM, Tau fluor counter 10µM[quencher], Tau fibril ThT 7.08µM and GoLoco inh red 25.1µM.
